This is part of a sample that, as a whole, favours compounds with a hit. Of some 79,000 tested, about 15% had one in any assay. Active and inactive are the calls of the source. Cut-off read from the data, not from the text of the source: active = growth inhibition above about 70%; inactive = the rest.
Assays:
[1] = NCI Yeast Anticancer Drug Screen. Data for the rad52 strain (AID 147);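 note: 0% = growth of vehicle-treated control cultures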; conditions: S. cerevisiae rad52 mutant growth inhibition, hits give high values
Summary of the method: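 Compounds are applied to a genetically defined yeast strain lacking normal DNA damage repair, and inhibition of growth is expressed relative to cultures given vehicle only.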

[2] = NCI Yeast Anticancer Drug Screen. Data for the wt1 strain (AID 149);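 note: 0% = growth of vehicle-treated wt1 cultures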; conditions: S. cerevisiae wt1 strain (SPY 50644) growth inhibition, hits give high values
Summary of the method: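 Each compound is tested on wt1 yeast and the loss of growth versus vehicle gives the inhibition value.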

[3] = NCI Yeast Anticancer Drug Screen. Data for the rad50EPP+ strain (AID 151);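 note: 0% = growth of vehicle-treated control cultures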; conditions: S. cerevisiae rad50 mutant strain, hits give high values
Summary of the method: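 Compounds were applied to the rad50EPP+ yeast strain, which bears a defined DNA repair alteration, and growth inhibition was determined relative to vehicle-treated cultures.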

[4] = NCI Yeast Anticancer Drug Screen. Data for the mgt1 strain (AID 153); conditions: S. cerevisiae mgt1 mutant growth inhibition, hits give high values
Summary of the method: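 Strain: mgt1 yeast, one of a set carrying defined DNA damage repair or cell cycle control alterations. Compound-treated growth compared with vehicle.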

[5] = NCI Yeast Anticancer Drug Screen. Data for the rad50 strain (AID 155);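 note: 0% = growth of vehicle-only cultures of the same strain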; conditions: S. cerevisiae rad50 strain growth inhibition, hits give high values
Summary of the method: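 Vehicle-treated cultures provide the reference for the growth inhibition reported for compound-exposed, repair-deficient yeast.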

[6] = NCI Yeast Anticancer Drug Screen. Data for the mec2-1 strain (AID 157); conditions: S. cerevisiae mec2-1 strain, hits give high values
Summary of the method: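 Strain: mec2-1 (DNA repair/cell cycle alteration). Compound exposure, then growth measured; inhibition expressed relative to vehicle.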

[7] = NCI Yeast Anticancer Drug Screen. Data for the rad14 strain (AID 159);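 note: 0% = growth of vehicle-treated control cultures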; conditions: S. cerevisiae rad14 strain growth inhibition, hits give high values
Summary of the method: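 Inhibition of growth is reported for a repair-deficient yeast mutant following compound treatment, calculated relative to cultures that received vehicle.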

[8] = NCI Yeast Anticancer Drug Screen. Data for the sgs1 mgt1 strain (AID 161);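 note: 0% = growth of cultures given vehicle only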; conditions: S. cerevisiae sgs1 mgt1 strain, hits give high values
Summary of the method: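 Mutant yeast exposed to compound; growth scored against vehicle-only wells.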

[9] = NCI Yeast Anticancer Drug Screen. Data for the CLN2oe strain (AID 163);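 note: 0% = growth of vehicle-only control cultures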; conditions: S. cerevisiae CLN2oe strain, hits give high values
Summary of the method: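 Growth of a genetically modified yeast strain is measured after compound exposure and compared with cultures given vehicle alone.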

[10] = NCI Yeast Anticancer Drug Screen. Data for the cln2 rad14 strain (AID 165);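 note: 0% = growth equal to vehicle treated cultures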; conditions: S. cerevisiae cln2 rad14 strain, hits give high values
Summary of the method: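 Compounds are applied to the cln2 rad14 yeast strain, and growth is then compared with that of vehicle-treated cultures to give inhibition.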

[11] = NCI Yeast Anticancer Drug Screen. Data for the bub3 strain (AID 167); conditions: S. cerevisiae bub3 mutant strain, hits give high values
Summary of the method: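 Mutant yeast screening strain plus compound; vehicle-treated cultures serve as the 0% inhibition reference.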

[12] = NCI Yeast Anticancer Drug Screen. Data for the wt2 strain (AID 169); conditions: S. cerevisiae wt2 strain growth inhibition, hits give high values
Summary of the method: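 This strain belongs to a panel of yeast strains with defined genetic alterations in DNA damage repair or cell cycle control. Compounds are applied, and growth inhibition is measured against vehicle-treated cultures.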

[13] = NCI Yeast Anticancer Drug Screen. Data for the mlh1 strain (AID 171);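 note: 0% = growth of vehicle-treated control cultures of the same strain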; conditions: S. cerevisiae mlh1 strain growth inhibition, hits give high values
Summary of the method: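 Growth of the mutant yeast strain after compound exposure, expressed as inhibition relative to vehicle-only controls.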

[14] = NCI Yeast Anticancer Drug Screen. Data for the sgs1 strain (AID 173);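 note: 0% = growth of vehicle-only control cultures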; conditions: S. cerevisiae sgs1 mutant, hits give high values
Summary of the method: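 Growth of a yeast strain bearing a defined genetic alteration is measured after compound treatment. Inhibition is expressed relative to vehicle-only controls.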

[15] = NCI Yeast Anticancer Drug Screen. Data for the mlh1 rad18 strain (AID 175); conditions: S. cerevisiae mlh1 rad18 strain growth inhibition, hits give high values
Summary of the method: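 Read-out is yeast growth inhibition, calculated against vehicle-only controls. The compound was applied to a strain engineered with DNA damage repair alterations.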

[16] = NCI Yeast Anticancer Drug Screen. Data for the rad18 strain (AID 177); conditions: S. cerevisiae rad18 mutant growth inhibition, hits give high values
Summary of the method: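 Growth of the mutant yeast strain after compound exposure, normalised to vehicle-only cultures.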

[17] = at 5.0 µM (retest, dose inferred, filed as 0.5)
[18] = at 50.0 µM (retest, dose inferred, filed as 5.0)

Measured: growth inhibition

O=C1Nc2ccc(Br)cc2C1=Nc1ccc(Cl)cc1
inactive: [1]; at 1.2 µM -20% | [1]; at 3.7 µM -12% | [1]; at 11.0 µM 9% | [1]; at 33.0 µM 42% | [1]; at 100.0 µM 64% | [2]; at 1.2 µM -8% | [2]; at 3.7 µM -15% | [2]; at 11.0 µM 14% | [2]; at 33.0 µM 42% | [3]; at 1.2 µM -45% | [3]; at 3.7 µM -10% | [3]; at 11.0 µM -8% | [3]; at 33.0 µM 8% | [3]; at 100.0 µM 41% | [4]; at 1.2 µM -52% | [4]; at 3.7 µM -55% | [4]; at 11.0 µM -21% | [4]; at 33.0 µM 20% | [4]; at 100.0 µM 50% | [5]; at 1.2 µM -29% | [5]; at 3.7 µM -20% | [5]; at 11.0 µM 12% | [5]; at 33.0 µM 42% | [5]; at 50.0 µM 57.4% | [5]; at 100.0 µM 64% | [6]; at 1.2 µM -68% | [6]; at 3.7 µM -75% | [6]; at 11.0 µM -64% | [6]; at 33.0 µM -1% | [6]; at 50.0 µM 54.5% | [6]; at 100.0 µM 57% | [7]; at 1.2 µM -52% | [7]; at 3.7 µM -62% | [7]; at 11.0 µM -46% | [7]; at 33.0 µM -8% | [7]; at 100.0 µM 34% | [8]; [17] 8% | [8]; at 50.0 µM 53.4% | [9]; at 1.2 µM 2% | [9]; at 3.7 µM 1% | [9]; at 11.0 µM 20% | [9]; at 33.0 µM 24% | [9]; at 100.0 µM 52% | [10]; [17] 36% | [10]; [18] 54% | [10]; at 50.0 µM 34% | [11]; at 1.2 µM -38% | [11]; at 3.7 µM -26% | [11]; [17] 28% | [11]; at 11.0 µM -11% | [11]; at 33.0 µM 29% | [12]; at 1.2 µM -20% | [12]; at 3.7 µM -12% | [12]; at 11.0 µM -10% | [12]; at 33.0 µM 14% | [12]; at 100.0 µM 47% | [13]; at 1.2 µM -16% | [13]; at 3.7 µM -24% | [13]; at 11.0 µM -3% | [13]; at 33.0 µM 8% | [13]; at 100.0 µM 46% | [14]; at 1.2 µM -25% | [14]; at 3.7 µM -27% | [14]; at 11.0 µM 3% | [14]; at 33.0 µM 33% | [14]; at 100.0 µM 54% | [15]; [17] 67% | [15]; at 50.0 µM 58.5% | [16]; at 1.2 µM -24% | [16]; at 3.7 µM -13% | [16]; at 11.0 µM 2% | [16]; at 33.0 µM 32% | [16]; at 100.0 µM 60%
active: [2]; at 100.0 µM 71% | [5]; [17] 70% | [5]; [18] 100% | [6]; [17] 77% | [6]; [18] 100% | [8]; [18] 71% | [11]; [18] 86% | [11]; at 50.0 µM 83.4% | [11]; at 100.0 µM 81% | [15]; [18] 100%

Cc1c(C(=O)/C=C/c2ccccc2[N+](=O)[O-])[n+](=O)c2ccccc2n1[O-]
active: [1]; at 1.2 µM 78% | [1]; at 3.7 µM 90% | [1]; at 11.0 µM 93% | [1]; at 33.0 µM 93% | [1]; at 100.0 µM 93% | [3]; at 11.0 µM 77% | [3]; at 33.0 µM 76% | [3]; at 100.0 µM 79% | [4]; at 11.0 µM 93% | [4]; at 33.0 µM 94% | [4]; at 100.0 µM 96% | [5]; at 3.7 µM 86% | [5]; at 11.0 µM 90% | [5]; at 33.0 µM 91% | [5]; [18] 84% | [5]; at 50.0 µM 97.5% | [5]; at 100.0 µM 92% | [6]; at 11.0 µM 77% | [6]; at 33.0 µM 85% | [6]; [18] 83% | [6]; at 50.0 µM 90.5% | [6]; at 100.0 µM 89% | [7]; at 11.0 µM 73% | [7]; at 33.0 µM 74% | [7]; at 100.0 µM 76% | [8]; [18] 98% | [8]; at 50.0 µM 98% | [10]; at 50.0 µM 94.5% | [11]; at 50.0 µM 94.2% | [12]; at 3.7 µM 85% | [12]; at 11.0 µM 91% | [12]; at 33.0 µM 84% | [12]; at 100.0 µM 94% | [13]; at 3.7 µM 73% | [13]; at 11.0 µM 92% | [13]; at 33.0 µM 94% | [13]; at 100.0 µM 94% | [14]; at 1.2 µM 73% | [14]; at 3.7 µM 91% | [14]; at 11.0 µM 94% | [14]; at 33.0 µM 94% | [14]; at 100.0 µM 93% | [15]; [18] 94% | [15]; at 50.0 µM 98.2% | [16]; at 1.2 µM 84% | [16]; at 3.7 µM 90% | [16]; at 11.0 µM 92% | [16]; at 33.0 µM 92% | [16]; at 100.0 µM 93%
inactive: [2]; at 1.2 µM -1% | [2]; at 3.7 µM 22% | [2]; at 11.0 µM 42% | [2]; at 33.0 µM 49% | [2]; at 100.0 µM 60% | [3]; at 1.2 µM 41% | [3]; at 3.7 µM 67% | [4]; at 1.2 µM 10% | [4]; at 3.7 µM 61% | [5]; at 1.2 µM 66% | [5]; [17] 12% | [6]; at 1.2 µM 12% | [6]; at 3.7 µM 32% | [6]; [17] 2% | [7]; at 1.2 µM 37% | [7]; at 3.7 µM 61% | [8]; [17] 6% | [9]; at 1.2 µM 12% | [9]; at 3.7 µM 25% | [9]; at 11.0 µM 41% | [9]; at 33.0 µM 47% | [9]; at 100.0 µM 66% | [10]; [17] -4% | [10]; [18] 54% | [11]; at 1.2 µM -1% | [11]; at 3.7 µM 42% | [11]; [17] -3% | [11]; at 11.0 µM 29% | [11]; at 33.0 µM 33% | [11]; [18] 57% | [11]; at 100.0 µM 29% | [12]; at 1.2 µM 44% | [13]; at 1.2 µM 25% | [15]; [17] 8%

Nc1ccc(S(=O)(=O)Nc2nc3c(c(=O)[nH]2)CCCC3)cc1
active: [1]; at 11.0 µM 87% | [1]; at 33.0 µM 99% | [1]; at 100.0 µM 99% | [2]; at 11.0 µM 93% | [2]; at 33.0 µM 99% | [2]; at 100.0 µM 100% | [3]; at 11.0 µM 80% | [3]; at 33.0 µM 99% | [3]; at 100.0 µM 99% | [4]; at 33.0 µM 98% | [4]; at 100.0 µM 99% | [5]; at 11.0 µM 93% | [5]; at 33.0 µM 99% | [5]; [18] 98% | [5]; at 50.0 µM 99.5% | [5]; at 100.0 µM 99%
inactive: [1]; at 1.2 µM 14% | [1]; at 3.7 µM 18% | [2]; at 1.2 µM 5% | [2]; at 3.7 µM 31% | [3]; at 1.2 µM 12% | [3]; at 3.7 µM 47% | [4]; at 1.2 µM 2% | [4]; at 3.7 µM 0% | [4]; at 11.0 µM 50% | [5]; at 1.2 µM 21% | [5]; at 3.7 µM 22% | [5]; [17] 31% | [6]; at 1.2 µM 0% | [6]; at 3.7 µM 4%
